Experimental data: PubChem BioAssay
Where “and” joins values, the source holds several entries; their conditions need not be identical. Equal entries are not always repeated. Calls of active or inactive are those of the source.

Legend:
[1] = test system: PRMT1 (protein arginine N-methyltransferase 1); experiment: small molecules binding arginine methyltransferase PRMT1 – biochemical, small-molecule microarray, 635 nm fluorescence, primary screen (AID 1088); details: higher = more signal;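 further: binding of Prmt1 protein to compounds spotted on small-molecule microarray slides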
[2] = growth effects on S. cerevisiae YJM789 – YJM789 clinical isolate, OD600, 24 h, basal, primary screen (AID 1089); details: higher = more signal, called active from +8 up or from −8 down;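 further: growth of clinical yeast isolate S. cerevisiae YJM 789 seeded 1000 cells per well; test concentration not given here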
[3] = S. pombe growth modifiers, basal conditions – strain 972, OD600, 24 h, no modulator, primary screen (AID 1090);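 further: basal condition with compound alone and no growth modifier present; test concentration not given here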; details: S. pombe 972 growth, higher = more signal, called active from +8 up or from −8 down
[4] = budding yeast growth modifiers under rapamycin – strain BY4716, OD600, 96 h, primary screen (AID 1091); further: test concentration not given here; details: S. cerevisiae BY4716 + rapamycin, higher = more signal, called active from +8 up or from −8 down
[5] = target: Torsin-1A-interacting protein 2 (Homo sapiens) (UniProt Q8NFQ8); experiment: small molecules binding lysate-expressed LULL1 – cell lysate, human LULL1 lysate, 635/667 nm fluorescence, primary screen (AID 1092); details: small-molecule microarray, hLULL1 lysate binding, 635 nm fluorescence; higher = more signal;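 further: probe is lysate of COS7 cells overexpressing human LULL1; score merges per-feature 667 nm fluorescence with signal-to-noise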
[6] = optical density change of DRC41 E. coli – strain DRC41, OD650, 24 h, E. coli filamentation project, primary screen (AID 1093);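 further: MC1000 strain lacking acrAB efflux and sulA so SOS filamentation is blocked; test concentration not given here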; details: E. coli DRC41 growth, higher = more signal, called active from +8 up or from −8 down
[7] = probe aLefty2 binding to arrayed compounds – biochemical, biotinylated probe, 635/667 nm fluorescence, primary screen (AID 1094); details: small-molecule microarray, higher = more signal;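 further: score merges spot fluorescence near 667 nm with spot signal-to-noise ratio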
[8] = test system: Noggin (protein binding on small-molecule microarray); experiment: small molecules binding Noggin protein – biochemical, 635/667 nm fluorescence, primary screen (AID 1095); details: 635 nm fluorescence, higher = more signal;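 further: score merges 667 nm feature fluorescence with signal to noise over triplicate slides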
[9] = target: Neurogenic locus notch homolog protein 3 (Homo sapiens) (UniProt Q9UM47); experiment: small molecules binding NOTCH3 protein – biochemical, 635/667 nm fluorescence, primary screen (AID 1096); details: small-molecule microarray, 635 nm fluorescence, higher = more signal
[10] = probe aEGFR binding to arrayed compounds – biochemical, biotinylated probe, 635/667 nm fluorescence, primary screen (AID 1097); details: small-molecule microarray, higher = more signal;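 further: probe is a biotinylated anti-EGFR antibody binding compounds printed on slides; score combines fluorescence near 667 nm and signal to noise of each spot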
[11] = test system: Plasmodium falciparum Sir2 (PF13_0152, Sir2A); experiment: Plasmodium falciparum Sir2A binding compounds – biochemical, small-molecule microarray, 635 nm fluorescence, primary screen (AID 1098); details: fluorescence 635 nm, higher = more signal;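 further: score merges spot fluorescence intensity with its signal-to-noise ratio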
[12] = probe aDKK1 binding to arrayed compounds – biochemical, biotinylated probe, 635/667 nm fluorescence, primary screen (AID 1099); details: small-molecule microarray, higher = more signal;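 further: score merges 667nm spot fluorescence with signal to noise across triplicate slides; reference of the scale not given here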
[13] = probe aCHRDL2 binding to arrayed compounds – biochemical, biotinylated probe, 635/667 nm fluorescence, primary screen (AID 1100); details: small-molecule microarray, higher = more signal
[14] = change in splice reporter luminescence, either direction, cell-based, HEK293, spliceosome inhibition project, primary screen (AID 1101); details: HEK293 splicing luciferase reporter, 24 h, higher = more signal, called active from +8 up or from −8 down;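 further: HEK293 cells carrying a splicing-competent luciferase reporter gene; test concentration not given here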
[15] = target: Fibroblast growth factor 10 (Homo sapiens) (UniProt O15520); experiment: compounds binding fibroblast growth factor 10 – biochemical, small-molecule microarray, 635 nm fluorescence, primary screen (AID 1102); details: FGF10 binding, fluorescence 635 nm, higher = more signal
[16] = test system: glycogen synthase kinase-3 (GSK3A per assay name; protocol says GSK3B); experiment: compounds binding glycogen synthase kinase-3 – biochemical, small-molecule microarray, 635 nm fluorescence, GSK3A, primary screen (AID 1103); details: fluorescence 635 nm, higher = more signal; further: the record names both GSK3A and GSK3B
[17] = target: Epidermal growth factor receptor (Homo sapiens) (UniProt P00533); experiment: compounds binding epidermal growth factor receptor – biochemical, small-molecule microarray, 635 nm fluorescence, primary screen (AID 1104); details: EGFR binding, higher = more signal;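 further: score merges 667 nm emission intensity with spot signal to noise over triplicate slides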
[18] = target: Follistatin-related protein 3 (Homo sapiens) (UniProt O95633); experiment: compounds binding follistatin-related protein 3 – biochemical, small-molecule microarray, 635 nm fluorescence, primary screen (AID 1105); details: FSTL3 binding, higher = more signal;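 further: score merges emission near 667 nm and signal to noise per printed spot across three slides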
[19] = target: Dickkopf-related protein 1 (Homo sapiens) (UniProt O94907); experiment: small molecules binding DKK1 protein – biochemical, small-molecule microarray, 635 nm fluorescence scan, primary screen (AID 1106); details: higher = more signal;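 further: score merges emission near 667 nm with signal to noise over three replicate slides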
[20] = test system: Inhibin beta A chain (activin A); experiment: small molecules binding activin A – biochemical, small-molecule microarray, 635 nm fluorescence scan, primary screen (AID 1107); details: INHBA, higher = more signal;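 further: mouse activin A protein probed at 4.33 µg/mL on printed slides; score merges bound-protein fluorescence near 667 nm with spot signal-to-noise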

Fibroblast growth factor 10 (Homo sapiens), sequence (O15520 whole entry, looked up): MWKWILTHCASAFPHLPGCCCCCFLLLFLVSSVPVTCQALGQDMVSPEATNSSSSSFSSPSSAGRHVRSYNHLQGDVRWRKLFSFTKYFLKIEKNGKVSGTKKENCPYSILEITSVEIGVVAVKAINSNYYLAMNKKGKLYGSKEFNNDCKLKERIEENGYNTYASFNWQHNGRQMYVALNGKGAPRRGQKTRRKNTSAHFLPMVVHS
Neurogenic locus notch homolog protein 3 (Homo sapiens), sequence (Q9UM47 whole entry, looked up): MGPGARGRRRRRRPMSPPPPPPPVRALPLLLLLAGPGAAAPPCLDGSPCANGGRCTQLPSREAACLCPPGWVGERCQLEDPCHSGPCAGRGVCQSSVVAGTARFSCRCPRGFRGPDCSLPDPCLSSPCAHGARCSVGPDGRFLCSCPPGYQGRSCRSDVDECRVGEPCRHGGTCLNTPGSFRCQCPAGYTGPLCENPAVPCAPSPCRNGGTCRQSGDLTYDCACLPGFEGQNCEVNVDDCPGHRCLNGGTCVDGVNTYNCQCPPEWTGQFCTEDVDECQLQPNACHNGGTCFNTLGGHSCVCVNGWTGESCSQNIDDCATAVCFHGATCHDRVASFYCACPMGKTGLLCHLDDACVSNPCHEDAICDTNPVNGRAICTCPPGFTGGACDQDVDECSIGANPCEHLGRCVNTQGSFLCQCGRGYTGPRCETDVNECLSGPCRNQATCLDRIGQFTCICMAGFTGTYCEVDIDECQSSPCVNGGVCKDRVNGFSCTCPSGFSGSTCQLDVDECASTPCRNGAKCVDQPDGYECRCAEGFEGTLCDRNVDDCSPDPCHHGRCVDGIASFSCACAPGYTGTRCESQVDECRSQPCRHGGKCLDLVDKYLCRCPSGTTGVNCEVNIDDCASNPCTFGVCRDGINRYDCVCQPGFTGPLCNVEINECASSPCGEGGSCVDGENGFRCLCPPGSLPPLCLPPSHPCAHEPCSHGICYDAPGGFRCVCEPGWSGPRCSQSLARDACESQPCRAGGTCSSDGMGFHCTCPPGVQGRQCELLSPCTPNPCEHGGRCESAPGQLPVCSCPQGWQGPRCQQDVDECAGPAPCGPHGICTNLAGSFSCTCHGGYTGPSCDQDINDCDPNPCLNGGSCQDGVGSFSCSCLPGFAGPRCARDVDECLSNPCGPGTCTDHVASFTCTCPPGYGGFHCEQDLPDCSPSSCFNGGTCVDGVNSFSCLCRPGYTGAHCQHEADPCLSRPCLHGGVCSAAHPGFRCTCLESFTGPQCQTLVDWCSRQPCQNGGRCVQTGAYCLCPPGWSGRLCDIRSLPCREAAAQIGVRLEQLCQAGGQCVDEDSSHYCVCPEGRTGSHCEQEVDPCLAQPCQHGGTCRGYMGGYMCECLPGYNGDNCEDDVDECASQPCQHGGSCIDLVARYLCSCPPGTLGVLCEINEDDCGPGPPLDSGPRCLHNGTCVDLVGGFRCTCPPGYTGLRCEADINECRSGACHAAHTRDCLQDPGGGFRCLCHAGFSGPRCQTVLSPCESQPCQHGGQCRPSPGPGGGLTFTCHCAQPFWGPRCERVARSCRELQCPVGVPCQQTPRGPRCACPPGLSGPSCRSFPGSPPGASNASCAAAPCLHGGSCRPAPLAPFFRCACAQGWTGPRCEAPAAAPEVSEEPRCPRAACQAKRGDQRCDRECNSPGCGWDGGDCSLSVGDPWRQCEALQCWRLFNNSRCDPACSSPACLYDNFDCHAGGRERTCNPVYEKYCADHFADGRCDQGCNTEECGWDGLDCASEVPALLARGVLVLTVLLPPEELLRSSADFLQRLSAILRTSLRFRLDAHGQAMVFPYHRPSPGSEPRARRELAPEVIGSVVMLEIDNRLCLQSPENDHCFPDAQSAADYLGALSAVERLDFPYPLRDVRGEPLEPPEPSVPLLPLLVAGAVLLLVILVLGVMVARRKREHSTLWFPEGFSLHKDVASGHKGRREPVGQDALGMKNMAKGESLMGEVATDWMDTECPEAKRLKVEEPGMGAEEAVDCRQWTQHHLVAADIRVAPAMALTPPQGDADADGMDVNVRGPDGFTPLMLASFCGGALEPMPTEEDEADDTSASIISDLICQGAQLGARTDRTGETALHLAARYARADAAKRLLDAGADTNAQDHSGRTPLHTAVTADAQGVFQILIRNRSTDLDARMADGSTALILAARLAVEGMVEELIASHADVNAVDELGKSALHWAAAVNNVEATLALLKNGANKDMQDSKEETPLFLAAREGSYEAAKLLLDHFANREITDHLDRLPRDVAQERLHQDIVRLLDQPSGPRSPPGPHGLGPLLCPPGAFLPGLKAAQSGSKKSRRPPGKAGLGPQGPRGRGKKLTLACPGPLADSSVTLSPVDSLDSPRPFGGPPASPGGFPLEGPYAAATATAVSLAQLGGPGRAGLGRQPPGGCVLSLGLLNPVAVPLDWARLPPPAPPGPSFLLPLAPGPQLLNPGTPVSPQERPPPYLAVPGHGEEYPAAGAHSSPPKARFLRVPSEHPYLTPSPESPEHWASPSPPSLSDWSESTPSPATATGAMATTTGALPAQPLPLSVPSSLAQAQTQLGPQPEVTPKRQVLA
Dickkopf-related protein 1 (Homo sapiens), sequence (O94907 whole entry, looked up): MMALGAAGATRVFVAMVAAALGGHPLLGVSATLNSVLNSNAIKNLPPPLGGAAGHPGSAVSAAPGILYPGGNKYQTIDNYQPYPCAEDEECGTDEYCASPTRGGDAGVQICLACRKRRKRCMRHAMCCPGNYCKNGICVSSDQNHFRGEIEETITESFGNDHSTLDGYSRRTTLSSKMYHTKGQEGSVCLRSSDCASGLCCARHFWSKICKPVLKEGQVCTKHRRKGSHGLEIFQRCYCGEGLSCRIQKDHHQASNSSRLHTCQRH
Torsin-1A-interacting protein 2 (Homo sapiens), sequence (Q8NFQ8 whole entry, looked up): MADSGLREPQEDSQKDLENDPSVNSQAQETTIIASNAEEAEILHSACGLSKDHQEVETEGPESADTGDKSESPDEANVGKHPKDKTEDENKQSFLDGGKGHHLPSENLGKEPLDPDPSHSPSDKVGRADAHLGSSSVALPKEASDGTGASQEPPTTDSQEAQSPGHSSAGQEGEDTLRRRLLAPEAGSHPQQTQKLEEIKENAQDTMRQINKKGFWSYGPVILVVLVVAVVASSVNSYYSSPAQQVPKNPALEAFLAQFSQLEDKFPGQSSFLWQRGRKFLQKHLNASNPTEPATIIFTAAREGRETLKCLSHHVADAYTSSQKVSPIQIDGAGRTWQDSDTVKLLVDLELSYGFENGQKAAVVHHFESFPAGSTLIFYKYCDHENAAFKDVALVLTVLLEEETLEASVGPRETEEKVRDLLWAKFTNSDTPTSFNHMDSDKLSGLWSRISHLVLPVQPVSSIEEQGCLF
Follistatin-related protein 3 (Homo sapiens), sequence (O95633 whole entry, looked up): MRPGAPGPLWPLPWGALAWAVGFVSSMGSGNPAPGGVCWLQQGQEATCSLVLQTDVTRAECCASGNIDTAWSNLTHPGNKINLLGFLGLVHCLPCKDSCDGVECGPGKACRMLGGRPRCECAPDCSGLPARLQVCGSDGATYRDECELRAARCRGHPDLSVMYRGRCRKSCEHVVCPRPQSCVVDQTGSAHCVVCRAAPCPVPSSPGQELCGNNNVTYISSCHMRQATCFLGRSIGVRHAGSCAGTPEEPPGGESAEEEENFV
Epidermal growth factor receptor (Homo sapiens), sequence (P00533 whole entry, looked up): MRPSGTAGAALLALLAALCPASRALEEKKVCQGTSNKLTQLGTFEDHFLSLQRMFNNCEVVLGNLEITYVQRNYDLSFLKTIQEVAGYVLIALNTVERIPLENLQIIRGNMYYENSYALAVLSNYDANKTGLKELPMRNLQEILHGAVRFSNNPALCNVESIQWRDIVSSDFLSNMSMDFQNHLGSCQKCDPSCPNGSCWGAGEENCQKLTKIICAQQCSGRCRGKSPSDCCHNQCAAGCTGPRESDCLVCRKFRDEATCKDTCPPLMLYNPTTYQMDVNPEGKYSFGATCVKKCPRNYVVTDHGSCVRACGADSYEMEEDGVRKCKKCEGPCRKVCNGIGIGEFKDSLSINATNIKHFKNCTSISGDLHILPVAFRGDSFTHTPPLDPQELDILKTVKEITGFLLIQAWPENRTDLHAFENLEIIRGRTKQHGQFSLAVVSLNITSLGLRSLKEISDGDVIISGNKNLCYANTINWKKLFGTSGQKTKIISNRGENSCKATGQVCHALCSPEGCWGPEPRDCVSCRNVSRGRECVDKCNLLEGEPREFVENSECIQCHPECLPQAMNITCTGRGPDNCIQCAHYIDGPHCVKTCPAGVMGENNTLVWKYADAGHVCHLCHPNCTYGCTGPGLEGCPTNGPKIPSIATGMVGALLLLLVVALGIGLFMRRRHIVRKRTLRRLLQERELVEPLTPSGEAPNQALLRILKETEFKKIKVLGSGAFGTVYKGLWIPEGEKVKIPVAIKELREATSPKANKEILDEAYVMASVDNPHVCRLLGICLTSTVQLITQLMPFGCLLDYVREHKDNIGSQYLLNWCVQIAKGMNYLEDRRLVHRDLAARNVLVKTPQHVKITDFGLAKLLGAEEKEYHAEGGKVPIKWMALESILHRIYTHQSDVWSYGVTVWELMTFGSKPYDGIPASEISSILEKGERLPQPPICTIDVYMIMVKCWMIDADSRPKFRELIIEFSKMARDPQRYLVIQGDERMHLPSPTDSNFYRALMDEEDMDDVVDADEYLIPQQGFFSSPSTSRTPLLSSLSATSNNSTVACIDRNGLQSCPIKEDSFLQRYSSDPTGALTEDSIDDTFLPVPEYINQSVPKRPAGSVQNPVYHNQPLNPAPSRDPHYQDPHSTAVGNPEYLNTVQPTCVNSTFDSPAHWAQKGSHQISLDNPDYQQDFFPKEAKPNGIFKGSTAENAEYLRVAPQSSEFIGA

Row | Structure (SMILES) | composite z-score [1] | z-score [2] | z-score [3] | z-score [4] | composite z-score [5] | z-score [6] | composite z-score [7] | composite z-score [8] | composite z-score [9] | composite z-score [10] | composite z-score [11] | composite z-score [12] | composite z-score [13] | z-score [14] | composite z-score [15] | composite z-score [16] | composite z-score [17] | composite z-score [18] | composite z-score [19] | composite z-score [20]
1 | C=CCN(C(=O)C(c1cccs1)N(C(=O)/C=C\C(=O)O)c1ccc(CCO)cc1)C(C)(C)C (stereo not given) | -0.417 and -0.231 | -0.042 (inactive) and 0.181 (inactive) | -0.701 (inactive) and 0.442 (inactive) | -0.3 (inactive) and -0.104 (inactive) | 3.58 and 3.17 | 0.286 (inactive) and -0.294 (inactive) | -0.0964 and -0.116 | -2.17 and -1.9 | -0.583 and -1.21 | -0.106 and -0.209 | -0.202 and 0.938 | -0.123 and 0.0381 | 0.274 and 1.05 | -0.14 (inactive) and 0.253 (inactive) | -0.99 and -2.19 | -0.265 and -0.746 | -1.41 and -1.91 | -1.76 and -2.36 | -2.48 and -2.7 | -1.03 and -2.06
2 | Cc1ccc(S(=O)(=O)N[C@H]2COC(=O)[C@@H](C)COC(=O)[C@H](C)NC(=O)CC=C[C@H]2C)cc1 | 0.277 | -0.0016 (inactive) | -0.838 (inactive) | -0.351 (inactive) | -0.487 | 0.147 (inactive) | -0.121 | 1.17 | 0.646 | -0.0862 | 0.163 | -0.45 | -0.972 | 0.00442 (inactive) | 0.752 | 0.393 | 0.554 | 0.804 | 0.881 | -0.108
3 | C=CCN(C(=O)C(c1cccs1)N(CCOCCO)C(=O)/C=C\C(=O)O)c1ccc(OC)cc1 (stereo not given) | -1.56 and -0.685 | -2.54 (inactive) and -0.463 (inactive) | -0.314 (inactive) and -2.05 (inactive) | -1.51 (inactive) and -0.835 (inactive) | -1.45 and -0.709 | 2.74 (inactive) and 2.71 (inactive) | -0.25 and -0.299 | -0.482 and -1.39 | -1.2 and -0.655 | -0.172 and -0.316 | -1.53 and -0.0146 | -0.626 and -0.357 | -0.183 and 0.97 | -1.88 (inactive) and -1.58 (inactive) | -0.934 and -0.942 | -0.903 and -0.645 | -0.254 and -1.5 | -0.603 and -1.07 | -0.151 and -2.76 | -0.539 and -0.186
4 | CC(C)[Si]1(C(C)C)OCc2cc(C3CC3)nc(CCc3ccccc3)c21 | -0.834 and 0.139 | 0.289 (inactive) and 0.35 (inactive) | -1.32 (inactive) and 0.134 (inactive) | 0.725 (inactive) and 0.474 (inactive) | -0.597 and 0.259 | -0.102 (inactive) and -1.01 (inactive) | -0.22 and -0.0956 | -0.27 and 0.258 | -0.149 and 0.351 | -0.109 and -0.0147 | -0.534 and -0.371 | 0.0295 and -0.146 | 0.221 and -0.262 | -0.383 (inactive) and 0.693 (inactive) | -0.348 and 0.0251 | -0.897 and 0.178 | 0.105 and 0.15 | -0.238 and 0.195 | -0.293 and 0.135 | 0.768 and 0.242
5 | COC(=O)C1=C(C)N(Cc2ccccc2)[C@]23O[C@](C(=O)OC)(C(=O)N2[C@@H]1c1ccccc1)[C@H]1CCCC(=O)[C@H]13 | -0.0081 and 0.249 | 0.563 (inactive) and 0.21 (inactive) | -1.79 (inactive) and -1.07 (inactive) | -1.95 (inactive) and -0.557 (inactive) | 0.164 and -0.142 | 0.302 (inactive) and -0.824 (inactive) | -0.102 and -0.132 | 0.0709 and 0.413 | 0.31 and 0.604 | 0.173 and -0.0497 | 0.355 and 0.285 | 0.0172 and -0.338 | -0.298 and -0.45 | -0.0479 (inactive) and -1.41 (inactive) | 0.526 and 0.72 | 0.201 and 0.287 | 0.218 and 0.506 | 0.336 and 0.515 | 0.421 and 0.508 | 0.518 and 0.15
6 | Cc1ccc(S(=O)(=O)N[C@H]2COC(=O)[C@@H](Cc3ccccc3)NC(=O)[C@@H](C)COC(=O)CC=C[C@@H]2C)cc1 | -0.0829 and 1.56 | -0.248 (inactive) and -0.666 (inactive) | 0.209 (inactive) and 0.195 (inactive) | -0.342 (inactive) and -0.348 (inactive) | -0.872 and 0.969 | 0.205 (inactive) and 0.134 (inactive) | -0.212 and -0.0726 | 0.3 and 0.541 | -0.587 and 0.629 | -0.0952 and -0.0661 | -0.218 and 0.304 | -0.483 and -0.332 | -0.803 and -0.645 | 0.565 (inactive) and -0.0193 (inactive) | 0.117 and 0.435 | -0.0808 and -0.0049 | 0.513 and 0.282 | 0.87 and 0.533 | 0.871 and 0.895 | 0.657 and 0.0736
7 | O=c1n(-c2ccccc2)c(=O)n2n1CC[C@@H]1C(=NOC[C@@H](O)COCc3ccco3)[C@H]3O[C@H]3[C@@H](O)[C@@H]12 | 1.23 and -0.267 | -0.188 (inactive) and 0.0291 (inactive) | -0.7 (inactive) and 0.498 (inactive) | 0.0488 (inactive) and 0.801 (inactive) | 0.264 and -1.26 | -0.517 (inactive) and 0.0684 (inactive) | -0.107 and -0.0797 | 1.06 and 0.325 | 0.827 and -0.585 | -0.139 and -0.0512 | 0.981 and 1.38 | -0.418 and -0.503 | -0.929 and -0.662 | -1.51 (inactive) and 0.0711 (inactive) | 0.526 and -0.556 | 0.605 and -0.449 | 0.634 and 0.518 | 0.973 and 0.426 | 1.24 and 0.48 | 0.467 and 0.442
